The results in this text go back to PubChem BioAssay (Tox21).

A short description of experiment [1]: qHTS assay to identify small molecule antagonists of the glucocorticoid receptor (GR) signaling pathway - cell viability counter screen (AID 720693). Further: nearly all actives have a fitted effect of over 55% in size. Further: potency means the concentration at half of the fitted maximal effect. A general note: In qHTS, concentration-response curves come from the screen itself.
A short description of experiment [2]: qHTS assay for identifying genotoxic compounds that show differential cytotoxicity against isogenic chicken DT40 cell lines with known DNA damage response pathways - wild type cell line (AID 743012). Further: nearly all actives have a fitted effect of over 60% in size. Further: potency means the concentration at half of the fitted maximal effect. In outline:
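300 wt DT40 cells/well; cpd (DMSO) pintool-transferred after ~0.5 h at 37 C/5% CO2; 40 h incubation; CellTiter-Glo added, 30 min RT; luminescence read.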

A short description of experiment [3]: qHTS assay for identifying genotoxic compounds that show differential cytotoxicity against isogenic chicken DT40 cell lines with known DNA damage response pathways - Rev3 mutant cell line (AID 743014). Further: nearly all actives have a fitted effect of over 55% in size. Further: potency means the concentration at half of the fitted maximal effect.
Experiment [4] in a line: qHTS assay for identifying genotoxic compounds that show differential cytotoxicity against isogenic chicken DT40 cell lines with known DNA damage response pathways - Rad54/Ku70 mutant cell line (AID 743015). Further: nearly all actives have a fitted effect of over 60% in size. Further: potency means the concentration at half of the fitted maximal effect.
Experiment [5] can be described thus: qHTS assay to identify small molecule antagonists of the androgen receptor (AR) signaling pathway - cell viability counter screen (AID 743033; further: nearly all actives have a fitted effect of over 45% in size; further: potency means the concentration at half of the fitted maximal effect).
For experiment [6], the target named is Androgen receptor (Homo sapiens) (UniProt P10275). The experiment in a line: qHTS assay to identify small molecule antagonists of the androgen receptor (AR) signaling pathway (AID 743035; active means well fitted inhibition curve with a large enough effect in the signal ratio in the repeat runs, not every such curve was filed as active; the % refers to the signal ratio). In outline:
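In this cell-based reporter screen, compounds were tested in concentration series against R1881-activated HEK293 cells expressing beta-lactamase under UAS control; after 16 h at 37C, FRET substrate was added and fluorescence read 2 h later.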

For experiment [7] the target is unchanged. Nature of the experiment: qHTS assay to identify small molecule agonists of the androgen receptor (AR) signaling pathway using the MDA cell line (AID 743040; further: nearly all actives have a fitted effect of over 20% in size; further: potency means the concentration at half of the fitted maximal effect). The procedure, abridged: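 Stable MMTV-luciferase reporter in MDA-kb2 cells; note the promoter carries GR as well as AR response elements. 16 h compound treatment, 37C, 0% CO2; ONE-Glo luminescence endpoint.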

The nature of experiment [8]: qHTS assay to identify small molecule antagonists of the androgen receptor (AR) signaling pathway using the MDA cell line - cell viability counter screen (AID 743041; further: nearly all actives have a fitted effect of over 45% in size; further: potency means the concentration at half of the fitted maximal effect). In outline:
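Using the breast carcinoma line MDA-kb2 AR-luc, test chemicals were co-incubated with R1881 for 16 h; CellTiter-Fluor reagent, added at 15.5 h, provided a fluorescence measure of live cells.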

Experiment [9] has as its target Androgen receptor (Homo sapiens) (UniProt P10275). Nature of the experiment: qHTS assay to identify small molecule antagonists of the androgen receptor (AR) signaling pathway using the MDA cell line (AID 743042; further: nearly all actives have a fitted effect of over 55% in size; further: potency means the concentration at half of the fitted maximal effect). In outline:
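Antagonist mode: compounds plus R1881 agonist added to MDA-kb2 AR-luc cells, incubated 16 h at 37C. Luciferase reporter luminescence quantified, with multiplexed CellTiter-Fluor readout for cell viability.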

SMILES strings stand for the structures. Inconclusive results are not listed. The source made the active and inactive calls. Unless noted, the call rests on the fitted dose curve; in most records, active means well fitted curve in the direction sought with a large enough effect in the repeat runs; inconclusive means weak or mixed curves; inactive means no such curve, though single readings can be large; an effect the other way counts as inactive or inconclusive.

Sequence of Androgen receptor (Homo sapiens) (P10275 whole entry, looked up): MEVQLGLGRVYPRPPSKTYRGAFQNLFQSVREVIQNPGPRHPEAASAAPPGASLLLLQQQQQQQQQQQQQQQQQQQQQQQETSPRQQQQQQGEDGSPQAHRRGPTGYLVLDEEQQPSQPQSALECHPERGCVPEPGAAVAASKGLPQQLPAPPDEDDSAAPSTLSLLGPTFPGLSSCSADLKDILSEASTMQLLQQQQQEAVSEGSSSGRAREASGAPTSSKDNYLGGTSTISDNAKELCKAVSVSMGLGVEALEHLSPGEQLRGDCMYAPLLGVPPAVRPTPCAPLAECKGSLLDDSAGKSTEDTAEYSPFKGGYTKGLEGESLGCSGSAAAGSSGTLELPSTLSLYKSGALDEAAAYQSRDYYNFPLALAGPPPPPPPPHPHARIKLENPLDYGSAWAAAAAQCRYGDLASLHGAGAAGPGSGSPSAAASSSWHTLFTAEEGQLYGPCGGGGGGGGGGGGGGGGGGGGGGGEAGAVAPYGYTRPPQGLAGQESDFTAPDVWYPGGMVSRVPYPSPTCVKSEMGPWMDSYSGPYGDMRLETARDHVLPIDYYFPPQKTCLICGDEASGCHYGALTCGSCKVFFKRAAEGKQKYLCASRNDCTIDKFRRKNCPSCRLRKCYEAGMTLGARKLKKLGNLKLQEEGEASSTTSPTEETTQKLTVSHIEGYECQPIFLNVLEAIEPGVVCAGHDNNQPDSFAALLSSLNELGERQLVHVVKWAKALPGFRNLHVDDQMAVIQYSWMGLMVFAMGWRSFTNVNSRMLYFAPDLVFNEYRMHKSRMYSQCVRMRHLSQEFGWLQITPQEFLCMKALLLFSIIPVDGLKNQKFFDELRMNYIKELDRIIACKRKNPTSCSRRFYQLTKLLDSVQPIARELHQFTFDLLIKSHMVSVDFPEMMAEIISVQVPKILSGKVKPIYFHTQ

As for `N[C@@H](C(=O)N[C@@H]1C(=O)N2C(C(=O)O)=C(CSc3cn[nH]n3)CS[C@H]12)c1ccc(O)cc1`, the Potency entry in experiment [1], in experiment [2], in [3], in experiment [4], in experiment [5] and in experiment [6] was “inactive” in each case. The Potency result in experiment [7], in [8] and in experiment [9] was “inactive” throughout.
Turning to `CC[C@@]1(O)C[C@H](O[C@H]2C[C@H](N(C)C)[C@H](O[C@H]3C[C@H](O)[C@H](O[C@H]4CCC(=O)[C@H](C)O4)[C@H](C)O3)[C@H](C)O2)c2c(cc3c(c2O)C(=O)c2c(O)cccc2C3=O)[C@H]1C(=O)OC`, the Potency in experiment [1] was 2390 nM (active); in [2], 53.1 nM (active); in experiment [3], 53.1 nM (active); in experiment [4] it was 42.2 nM (active).
Consider `CCCCCCCCCCCCOCCCN`, for which the Potency entry in [1], in [2], in experiment [3], in [4], in [5] and in experiment [6] was “inactive” each time. Further, the Potency entry in experiment [7], in experiment [8] and in experiment [9] was “inactive” each time.
On to `CCCC(=O)N1CCCN(c2nc(N)c3cc(OC)c(OC)cc3n2)CC1`, for which the Potency result in experiment [1], in experiment [2], in experiment [3], in [4], in [5] and in experiment [6] was “inactive” each time. In addition, the Potency result in experiment [8] and in [9] was “inactive” each time.
Consider `O=P(O)(O)OC(Cn1cncn1)(Cn1cncn1)c1ccc(F)cc1F`, for which the Potency entry in [1], in experiment [2], in experiment [3], in experiment [4], in experiment [5] and in experiment [6] was “inactive” in each case. Also, the Potency result in experiment [7], in [8] and in experiment [9] was “inactive” each time.
With `CCOC(=O)[C@@H](N)CS`, the Potency result in experiment [1], in [2], in experiment [3], in experiment [4] and in experiment [5] was “inactive” throughout.
For `CN(C)CCC=C1c2ccccc2C(C)(C)c2ccccc21`, the Potency result in [1] was “inactive”. The Potency in experiment [2] was 9440 nM (active); in experiment [3], 13300 nM (active); in experiment [4] it was 13300 nM (active).
With `OC(CN1CCCCC1)c1cc(-c2ccccc2)on1` (stereo not drawn), the Potency result in [1], in experiment [2], in [3], in experiment [4], in [5] and in [6] was “inactive” in each case. In addition, the Potency result in experiment [8] and in experiment [9] was “inactive” throughout.
Take `O=C(OC[C@H]1O[C@](O)(COC(=O)c2cccnc2)[C@@H](OC(=O)c2cccnc2)[C@@H]1OC(=O)c1cccnc1)c1cccnc1`: the Potency entry in experiment [1], in experiment [2], in experiment [3], in experiment [4], in experiment [5] and in experiment [6] was “inactive” in each case. Besides, the Potency result in experiment [8] and in [9] was “inactive” throughout.
`O=C(O)CCC/C=C\C[C@@H]1[C@@H](/C=C/[C@@H](O)COc2cccc(C(F)(F)F)c2)[C@H](O)C[C@@H]1O`: the Potency entry in [1], in experiment [2], in [3], in experiment [4], in [5] and in [6] was “inactive” throughout. Further, the Potency result in experiment [7], in [8] and in experiment [9] was “inactive” in each case.
As to `Clc1cc(Cl)c(OCC#CI)cc1Cl`, the Potency result in [1] is “inactive”. Also, the Potency in experiment [2] is 1680 nM (active); in experiment [3] it was 2980 nM (active); in experiment [4], 2660 nM (active).
Turning to `CC[N+](C)(C)Cc1ccccc1Br`, the Potency entry in [1], in experiment [2], in experiment [3], in experiment [4], in experiment [5] and in [6] was “inactive” each time. Also, the Potency entry in [8] and in experiment [9] was “inactive” in each case.
`NC(=O)Oc1ccc(Cc2ccccc2)cc1`: the Potency entry in experiment [1], in experiment [2], in experiment [3] and in experiment [4] was “inactive” in each case.
Regarding `CN1CCCC(CN2c3ccccc3Sc3ccccc32)C1` (stereo not drawn), the Potency entry in experiment [1] and in [5] was “inactive” throughout. The Potency in [2] is 7500 nM (active); in [3], 8410 nM (active); in experiment [4], 9440 nM (active).
Consider `CC(C)(C)C1(O)CCN2CC3c4ccccc4CCc4cccc(c43)C2C1` (stereo not drawn), for which the Potency entry in [1] and in experiment [5] was “inactive” each time. Also, the Potency was 9440 nM (active) in experiment [2], 11900 nM (active) in [3] and 11900 nM (active) in experiment [4].
For the molecule `CC(=C\c1ccccc1)/C=C1/SC(=S)N(CC(=O)O)C1=O`, the Potency entry in experiment [1], in [2], in experiment [3] and in [4] was “inactive” throughout.
As to `C[Se]CCC(N)C(=O)O` (stereo not drawn), the Potency result in [1], in experiment [2], in experiment [3], in experiment [4] and in experiment [5] was “inactive” each time.
For the molecule `CC(=O)Nc1ccc(OC(=O)c2ccccc2O)cc1`, the Potency result in experiment [1], in experiment [2], in experiment [3], in [4], in experiment [5] and in [6] was “inactive” in each case. Also, the Potency entry in experiment [7], in experiment [8] and in experiment [9] was “inactive” throughout.
As for `CN[C@H]1CCc2cc(OC)c(OC)c(OC)c2-c2ccc(OC)c(=O)cc21`, the Potency entry in [1], in [5], in experiment [7], in experiment [8] and in experiment [9] was “inactive” throughout. The Potency is 47.3 nM (active) in [2], 53.1 nM (active) in experiment [3] and 53.1 nM (active) in experiment [4].
Regarding `O=C1c2ccccc2C(=O)C1c1ccc(Cl)cc1`, the Potency entry in experiment [1], in experiment [2], in experiment [3], in [4], in experiment [5] and in experiment [7] was “inactive” throughout. Further, the Potency result in [9] was “inactive”.
Regarding `O=C(O)C1=C(CSc2nnnn2CS(=O)(=O)O)CS[C@@H]2[C@H](NC(=O)[C@H](O)c3ccccc3)C(=O)N12`, the Potency result in experiment [1], in experiment [2], in [3], in [4], in experiment [5] and in experiment [8] was “inactive” throughout. The Potency entry in experiment [9] was “inactive”. Besides, the Potency in experiment [7] is 26600 nM (active).
Consider `COc1ccc(C2NC(=S)N3C(c4ccc(OC)c(OC)c4)NC(=S)N23)cc1OC` (stereo not drawn), for which the Potency result in [1] and in experiment [7] was “inactive” in each case. The Potency in [2] was 6.7 nM (active); in experiment [3], 10.6 nM (active); in experiment [4], 10.6 nM (active); in experiment [5], 239 nM (active); in [8] it was 150 nM (active); in experiment [9] it was 75 nM (active).
